# Bioassay records from PubChem BioAssay.
# Shown are actives, neighbours in structure and some others; about 12% of the full set was active somewhere.
# Pf growth 48h – P. falciparum growth inhibition at 48 hours (one generation); P. falciparum luciferase growth in erythrocytes, 48 h; Potency, µM (series often up to 28.7 µM), inactives show at the highest dose activity change, negative = inhibition, actives largely listed as inhibitors; actives 5.9% (n = 310,000); AID 504832; also: % is scaled to controls: 0 for no effect and ±100 for the full control effect
#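 Firefly luciferase activity from engineered P. falciparum reports growth; inhibitors lower the luminescent signal. Cultures contained 2% hematocrit erythrocytes at 0.1% final parasitemia.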
# SARS PLP yeast – blocks SARS-CoV papain-like protease in a yeast assay; S. cerevisiae expressing SARS-CoV PLpro, growth rescue; actives 0.19% (n = 330,000); Potency, µM (doses to about 32.9 µM), inactives show at the top dose activity, positive = growth rescue, usual class: activators; calls by dose curve; also: 0% is about no effect; nearly all actives have a fitted effect of over 55% in size
# Pf growth 96h – inhibits malaria parasite growth, 96 h; P. falciparum luciferase reporter growth, 96 h; Potency, µM (top dose mostly 28.7 µM), inactives show at the top dose activity change, negative = inhibition, usual class: inhibitors; actives 6.9% (n = 320,000); AID 504834; also: % is scaled to controls: 0 for no effect and ±100 for the full control effect
#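 Luminescence readout: decreased luciferase signal marks inhibited growth of reporter-expressing P. falciparum in infected red cells (2% hematocrit, 0.05% parasitemia final), exposed to compound two generations (96 h, 37 C, 5% CO2).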
# Sm TGR inh – inhibitors of Schistosoma mansoni thioredoxin glutathione reductase; Q962Y6; purified TGR, DTNB reduction, TNB absorbance 405 nm; Potency, µM (series often up to 114 µM), without a hit: at the top dose activity change, negative = inhibition, hits mostly inhibitors; actives 3% (n = 360,000); AID 485364; also: % is scaled to controls: 0 for no effect and ±100 for the full control effect; nearly all actives have a fitted effect of over 60% in size
#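 TGR 20 nM + NADPH 100 uM (dispensed conc.), cpd preinc 15 min RT; start with NADPH (500 uM addition) then DTNB (15 mM addition). Kinetic TNB absorbance, 405 nm filter. Four-parameter Hill fit across titration.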
# * hit, by the source's call; ? = inconclusive; nt = not tested or not shown; ! = not confirmed by another sample; [ ] = dose if it differs, or a comment. Unless noted, calls follow the shape of the dose curve; as a rule, active = well fitted curve in the direction sought with a large enough effect; inconclusive = small, poorly fitted or top-dose-only effect, or another doubt; inactive = no such curve, though single readings can be large; an effect the other way counts as inactive or inconclusive. Potency is read from the fitted curve at half-maximal effect.
SMILES,Pf growth 48h,SARS PLP yeast,Pf growth 96h,Sm TGR inh
CCCn1c(CCCNC(=O)c2ccccc2OC)nc2ccccc21,nt,nt,nt,-8.8%
CN(C)c1ccc(NC2=C(Cl)C(=O)c3ccccc3C2=O)cc1,134.0%,-0.3%,18.5%,8.91µM*
Cn1c(Cc2cccs2)nnc1SCC(=O)Nc1ccc(F)cc1F,-29.7%,3.6%,7.9%,-1.1%
CCCCSCCCNC(=O)C1CCC(CNS(=O)(=O)c2c(C)cc(C)cc2C)CC1 (stereo unspecified),nt,nt,nt,-4.5%
Cc1ccc(NC(=O)c2ccc(=O)n(CC(=O)Nc3ccccc3)n2)cc1,3.5%,-1.2%,-3.7%,-1.1%
O=C(CCc1nc(-c2cccs2)no1)Nc1cccc([N+](=O)[O-])c1,nt,nt,nt,19.2%
Cc1noc(C)c1C(=O)Nc1ccc(F)cc1,12.5%,1.2%,19.7%,-4.3%
Cc1ccc(-c2nnn(CC(=O)N(c3ccccc3)C(C(=O)NCC3CCCO3)c3ccc(Cl)cc3)n2)cc1 (stereo unspecified),?,0.9%,8.28µM*,?
CCOC(=O)C1(Cc2ccccc2)CCN(Cc2cccc3nccnc23)CC1,-13.7%,-0.1%,-14.9%,16.3%
CC1(C)CC(=O)C2=C(C1)OC(N)=C(C#N)C21CCN(Cc2ccccc2)CC1,?,10.5%,?,14.1µM*
O=C1C2C3C=CC(C3)C2C(=O)N1CNc1ccc(O)cc1 (stereo unspecified),-69.6%,-5.1%,?,44.7µM*
CCOC(=O)C1=C(CN2CCCCC2)NC(=O)NC1c1ccc(C)cc1 (stereo unspecified),nt,nt,nt,-25.7%
COCCCNC(=O)c1ccc2c(=O)n(CC3CCCO3)c(=S)[nH]c2c1 (stereo unspecified),2.7%,-2.2%,1.2%,5.6%
O=C(NC1CCCCC1)c1cccc(S(=O)(=O)N2CCCCC2)c1,9.4%,1.8%,4.15µM*,4.0%
C=CCN1CCN(C(c2cccc(OC)c2OC)c2nnnn2CCC(C)C)CC1 (stereo unspecified),7.38µM*,-1.4%,10.0%,-2.7%
CCOC(=O)c1c(-c2ccco2)csc1NC(=O)COC(=O)c1cnc(C)cn1,0.7%,-18.0%,-0.4%,28.2µM*
CCCCC(=O)NC1(C(F)(F)F)NC(=O)N(C)C1=O (stereo unspecified),-0.5%,-0.6%,-9.1%,?
O=C(Nc1nc(-c2ccccc2)cs1)C1c2ccccc2Oc2ccccc21,11.7µM*,5.2%,10.4µM*,-1.0%
CCc1ccc(Nc2nc(N3CCOCC3)nc(N3CCOCC3)n2)cc1,-25.8%,-3.6%,9.28µM*,5.0%
Cc1scc(C(=O)N/N=C/c2ccc(OCC(C)C)cc2)c1C,nt,-7.5%,11.7µM*,-0.3%
COc1ccc(-c2nc3cc(C(C)C)ccc3o2)cc1NC(=O)COc1ccc(C)cc1C,nt,nt,nt,5.0%
COc1cc(CNc2ncc(-c3ccc(Br)cc3)n2C)cc(OC)c1O,?,1.9%,?,15.8µM*
CC(C)(C)OC(=O)NCCCCCNC(=O)c1[nH]cnc1C(=O)NC1CCN(C(=O)OC(C)(C)C)CC1,9.28µM*,-1.9%,2.08µM*,-0.8%
CCOc1ccc(NC(=O)N2C[C@H]3C[C@@H](C2)c2cccc(=O)n2C3)cc1,4.7%,-0.2%,-13.1%,-1.5%
CCOC(=O)C1=C(CC)OC(N)=C(C#N)C1c1ccc(OC)c(OC)c1OC (stereo unspecified),6.1%,0.8%,?,?
SMILES,Pf growth 48h,SARS PLP yeast,Pf growth 96h,Sm TGR inh
CCOC(=O)c1c(S(=O)(=O)N2CCCC(C(=O)N3CCN(c4ccccc4)CC3)C2)c(C)n(C)c1C (stereo unspecified),nt,nt,nt,-4.6%
O=C(Nc1ccsc1C(=O)NC1CCCCC1)c1ccccc1,7.38µM*,-3.0%,?,-20.6%
O=C(c1ccc([N+](=O)[O-])o1)N1CCN(c2nc3c(F)cc(F)cc3s2)CC1,1.04µM*,0.8%,0.329µM*,-25.9%
O=c1c2cnn(-c3ccc(F)cc3)c2ncn1Cc1cccnc1,2.7%,-0.4%,155.1%,2.9%
CCOC(=O)C1(CC2CC2)CCN(Cc2cn(C)c3ccccc23)CC1,?,-0.1%,-2.9%,2.1%[57.1 µM]
CSc1ccccc1OCc1cc(C(=O)N2CCN(c3ncccn3)CC2)no1,?,2.8%,?,39.8µM*
O=C(COc1coc(CN2CCN(c3ccccc3)CC2)cc1=O)NC1CCCCC1,11.7µM*,7.8%,?,-7.2%
CC1CCN(CCCNC(=O)C2CCC(CNS(=O)(=O)c3ccccc3)CC2)CC1 (stereo unspecified),21.0%,0.1%,11.7µM*,-9.8%
COc1ccc(-c2noc(CN(C(=O)c3c(-c4ccccc4Cl)noc3C)C(C)C)n2)cc1,10.4µM*,-9.6%,nt,1.0%
Cc1ccc(NC(=O)C2CC(O)CN2C(=O)OCc2ccccc2)cc1C (stereo unspecified),?,-0.3%,?,3.6%
Cc1ccc(CNC(=O)CS(=O)(=O)Cc2nc(-c3ccc(C)cc3)oc2C)cc1,-4.6%,5.0%,?,-19.9%
